Only a selection was taken, and hits are over-represented in it overall.
TbPYK inhibitor – inhibitors of Trypanosoma brucei pyruvate kinase; TbPYK enzyme, Kinase-Glo Plus ATP luminescence, 45 min; 410,000 tested, 0.12% active; AID 624173; Potency, µM (series often up to 76.8 µM), for inactives: at the top dose activity, negative = inhibition, most hits filed as inhibitors; Q57TT1; note: potency is the fitted concentration of half-maximal effect; % is set by controls: 0 for no effect and ±100 for the full control effect; nearly all actives have a fitted effect of over 50% in size
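T. brucei PYK with substrate was exposed to pin-transferred compounds across a concentration series, then started with 130 uM ADP (final). After 45 min at room temperature, Kinase-Glo Plus luminescence was read, normalized and curve-fitted.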
Giardia FBPA inh-1 – inhibitors of Giardia lamblia fructose-1,6-bisphosphate aldolase; 290,000 tested, 0.71% active; A8B2U2; Potency, µM (top dose mostly 59.6 µM), for inactives: at the top dose activity, negative = inhibition, usual class: inhibitors; AID 2451; purified Giardia FBPA; note: potency is the fitted concentration of half-maximal effect; % is set by controls: 0 for no effect and ±100 for the full control effect; nearly all actives have a fitted effect of over 55% in size
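40 nM FBPA preincubated 10 min at RT with compound (up to 57.5 uM final), then substrate plus GAPDH/TPI/NAD/arsenate coupling and diaphorase/resazurin added. Fluorescence read after 20 min at RT, 525/598 nm.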
RE007 growth inh – less growth of the S. pombe RE007 Vpr strain; S. pombe RE007 Vpr strain, BacTiter-Glo ATP luminescence, 24 h; Potency, µM (series often up to 92.2 µM), without a hit: top-dose activity change, negative = less growth, hits mostly inhibitors; 360,000 tested, 0.21% active; active = well fitted falling curve with a large enough effect; inconclusive = small, poorly fitted or top-dose-only effect; inactive = no such curve, though single readings can be large or run the other way; note: potency is the fitted concentration of half-maximal effect; % is set by controls: 0 for no effect and ±100 for the full control effect; nearly all actives have a fitted effect of over 50% in size
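Fission yeast RE007 carrying one integrated HIV-1 vpr copy, seeded at OD 0.01 in PMG+AL medium with 23 nL pinned compound. Grown 24 h at 30 degrees; viability read by BacTiter-Glo luminescence after 5 min.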
LmPK inh – inhibitors of Leishmania mexicana pyruvate kinase | Q27686 | purified LmPK, Kinase-Glo ATP luminescence, 1 h | Potency, µM (titrated, usually from 57.5 µM), for the others: at the top dose activity change, negative = inhibition, most hits filed as inhibitors | 290,000 tested, 0.37% active | AID 1721; note: potency is the fitted concentration of half-maximal effect; % is set by controls: 0 for no effect and ±100 for the full control effect
Target sequence (Q27686 whole entry, looked up): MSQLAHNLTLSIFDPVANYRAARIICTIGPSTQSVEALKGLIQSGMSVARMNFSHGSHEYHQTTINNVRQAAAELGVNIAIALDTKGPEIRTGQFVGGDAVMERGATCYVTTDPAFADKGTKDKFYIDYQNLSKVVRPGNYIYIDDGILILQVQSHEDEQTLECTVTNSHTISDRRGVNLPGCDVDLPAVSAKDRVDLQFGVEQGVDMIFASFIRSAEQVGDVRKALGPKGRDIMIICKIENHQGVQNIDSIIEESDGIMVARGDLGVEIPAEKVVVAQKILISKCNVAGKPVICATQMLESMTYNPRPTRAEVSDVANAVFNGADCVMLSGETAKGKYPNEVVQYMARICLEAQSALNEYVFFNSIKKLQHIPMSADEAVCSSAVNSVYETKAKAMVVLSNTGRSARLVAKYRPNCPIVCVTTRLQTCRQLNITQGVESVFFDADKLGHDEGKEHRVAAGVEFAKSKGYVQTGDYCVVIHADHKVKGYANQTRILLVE
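Purified LmPK (0.1 nM) converted ADP (0.1 mM) to ATP with PEP (0.5 mM) in imidazole buffer pH 7.2 with KCl and MgCl2, 1 h at room temperature. ATP was read by Kinase-Glo luminescence; data normalized to uninhibited and no-enzyme controls.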
Shiga toxin inh – blocks Shiga toxin action in Vero cells; Vero cells, Shiga toxin protein synthesis inhibition reporter; inhibition, % at 38.7 µM; 290,000 tested, 9.2% active; in the data active = inhibition mostly above about 28%, no sharp cut-off; inactive = mostly below about 43%; note: 0% is about no effect
Cycloheximide cs – counter-screen for Shiga toxin inhibitors: cycloheximide protein synthesis inhibition | cell reporter, cycloheximide protein synthesis inhibition counterscreen | max response, % | AID 2314 | 300,000 tested, 12% active; in the data active = max response mostly above about 13%, no sharp cut-off; inactive = mostly below about 14%; note: read at 38.3 µM for the half of the compounds with a filed dose; 0% is about no effect
Giardia growth – Giardia lamblia growth inhibition. shares compounds with Giardia FBPA inh-1. Giardia lamblia trophozoite growth inhibition. Potency, µM (series often up to 57.5 µM), without a hit: top-dose activity change, negative = inhibition, hits mostly inhibitors. 1,500 tested, 5% active. AID 2785;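 note: potency is the fitted concentration of half-maximal effect; trophozoites exposed to compound for 48 h at 37 °C; % is set by controls: 0 for no effect and ±100 for the full control effect; nearly all actives have a fitted effect of over 70% in size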
Mammal cell tox – toxic to mammalian cells in Giardia aldolase counter-screen; Potency, µM (highest dose often 57.5 µM), for inactives: at the highest dose viability change, negative = toxicity, most hits filed as inhibitors; AID 2786; mammalian cell viability counter-screen, qHTS; 1,500 tested, 4% active; shares compounds with Giardia FBPA inh-1;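 note: Chinese hamster ovary cells used as mammalian cytotoxicity surrogate; viability measured as cellular ATP by luminescence; potency is the fitted concentration of half-maximal effect; compound exposure lasted 48 h before reading; % is set by controls: 0 for no effect and ±100 for the full control effect; nearly all actives have a fitted effect of over 60% in size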
Giardia FBPA inh-2 – confirmation of Giardia fructose-bisphosphate aldolase inhibitors; shares compounds with Giardia FBPA inh-1; purified Giardia aldolase enzyme activity, qHTS; Potency, µM (top dose mostly 57.5 µM), without a hit: at the highest dose activity change, negative = inhibition, hits mostly inhibitors; 1,500 tested, 5% active; AID 2787; note: potency is the fitted concentration of half-maximal effect; % is set by controls: 0 for no effect and ±100 for the full control effect; nearly all actives have a fitted effect of over 45% in size
Rabbit FBPA inh – blocks rabbit muscle aldolase in Giardia aldolase selectivity test. shares compounds with Giardia FBPA inh-1. Rabbit muscle FBPA enzyme inhibition, selectivity counter-screen. Potency, µM (highest dose often 57.5 µM), inactives show at the top dose activity, negative = inhibition, hits mostly inhibitors. 1,500 tested, 4% active. AID 2794; note: potency is the fitted concentration of half-maximal effect; % is set by controls: 0 for no effect and ±100 for the full control effect; nearly all actives have a fitted effect of over 60% in size
Target sequence (P00883 whole entry, looked up): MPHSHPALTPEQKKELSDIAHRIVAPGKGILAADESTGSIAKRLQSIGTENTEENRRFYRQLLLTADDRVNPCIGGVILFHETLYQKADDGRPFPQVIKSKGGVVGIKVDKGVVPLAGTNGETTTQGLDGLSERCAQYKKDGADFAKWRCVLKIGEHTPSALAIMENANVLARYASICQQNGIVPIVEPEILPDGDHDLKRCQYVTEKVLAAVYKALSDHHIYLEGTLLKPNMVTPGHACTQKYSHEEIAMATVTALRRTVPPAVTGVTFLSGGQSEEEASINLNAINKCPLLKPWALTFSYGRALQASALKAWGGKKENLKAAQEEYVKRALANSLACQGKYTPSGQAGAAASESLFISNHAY
GAPDH counter – counter-screen for Giardia aldolase inhibitors: GAPDH coupling enzyme; shares compounds with Giardia FBPA inh-1; GAPDH coupling enzyme counterscreen, biochemical, qHTS; Potency, µM (highest dose often 57.5 µM), for inactives: top-dose activity change, negative = inhibition, most hits filed as inhibitors; 1,500 tested, 6% active; AID 2795; note: potency is the fitted concentration of half-maximal effect; % is set by controls: 0 for no effect and ±100 for the full control effect; nearly all actives have a fitted effect of over 55% in size
* hit, by the source's call; ? = inconclusive; . = no result shown; ! = not confirmed by another sample; [ ] = another dose, or the depositor's remark. Unless noted, calls come from the whole dose curve; as a rule, active = well fitted curve in the direction sought with a large enough effect; inconclusive = small, poorly fitted or top-dose-only effect, or another doubt; inactive = no such curve, though single readings can be large; an effect the other way counts as inactive or inconclusive.

SMILES | TbPYK inhibitor | Giardia FBPA inh-1 | RE007 growth inh | LmPK inh | Shiga toxin inh | Cycloheximide cs | Giardia growth | Mammal cell tox | Giardia FBPA inh-2 | Rabbit FBPA inh | GAPDH counter
Cc1ccc(C(=O)NCC(=O)OCc2c(F)cccc2Cl)s1 | 3% | . | 8% | . | . | . | . | . | . | . | .
COc1ccc(-c2onc(C)c2C)cc1S(=O)(=O)N1CCN(c2ccc(Cl)cc2)CC1 | -2% | . | . | . | . | . | . | . | . | . | .
COc1ccc(Cl)cc1Nc1nc2ccc(C(=O)c3ccccc3)cc2n2cnnc12 | -1%[15.4 µM] | . | . | . | . | . | . | . | . | . | .
CCOC(=O)Cc1csc(NC(=O)c2cc(C)c(C)s2)n1 | 2% | . | -1% | . | . | . | . | . | . | . | .
Cc1ccc(N2C(=O)CC(Sc3ncn[nH]3)C2=O)cc1C (stereo not given) | 0% | 18µM* | ? | 5% | 21 | -3 | -22% | 28% | 0% | -2% | 0%
O=C(CCn1c(=O)oc2ccccc21)NCCN1CCc2ccccc2C1 | -2% | 16µM* | 2% | 1% | -11 | 2 | 0%[10.4 µM] | 23% | 1% | 1% | 5%
CC(=O)/C(=N\Nc1ccccc1)Sc1nncn1C | ? | 3.5µM* | 10% | -13% | 6 | -4 | 17%[10.4 µM] | -1% | 3% | -4% | 3%
CC(=O)N1CCC2(CC1)CN(Cc1ccc(C#N)cc1)C2 | 0% | 1% | . | . | . | . | . | . | . | . | .
CC1CCN(c2ccc(NC(=O)Cc3ccccc3)cc2)CC1 | -11% | 0% | -13% | 8% | 16 | 14 | . | . | . | . | .
CC(CN1CCCC1)OC(=O)c1cccc(F)c1 (stereo not given) | 3% | 18µM* | -16% | -7% | -10 | -2 | 9%[10.4 µM] | 18% | 11% | 13% | -8%
COC(=O)c1ccc(C(=O)OC)c(NC(=O)CSc2cccc[n+]2[O-])c1 | -22% | 11µM* | ? | 3% | 5 | 6 | -6% | ? | -15% | -14% | -6%
COc1ccc(NC(=O)Cn2nc(C)c3c(C)n(-c4ccccc4)nc3c2=O)cc1OC | 2% | . | . | . | . | . | . | . | . | . | .
Cc1nn(C)c(C(=O)N2CCc3ccccc32)c1Br | 8% | -4% | . | -1% | -11 | -3 | . | . | . | . | .
O=[N+]([O-])c1ccc(O)c(/C=N/n2c(-c3ccccc3)n[nH]c2=S)c1 | ? | ? | ? | 0% | . | -1 | . | . | . | . | .
COc1cc(Nc2nn(-c3ccc(OC(F)(F)F)cc3)nc2C(C)=O)cc(OC)c1 | 1% | . | . | . | . | . | . | . | . | . | .
O=C(NC(=S)Nn1cnnc1)c1ccc(F)cc1Cl | -8% | 14µM* | -11% | -7% | 39 | 6 | -14% | 11% | -1% | 12% | 13%
Cc1cccc(N2C(=O)CC(Sc3ncn[nH]3)C2=O)c1 (stereo not given) | -16% | 20µM* | ? | 15% | 18 | -3 | 22% | -3% | 10% | 8% | 13%
COc1cccc(-n2ccnc2SCC(=O)N2CCc3ccccc32)c1 | -1% | -1% | -10% | 4% | -4 | -1 | . | . | . | . | .
Oc1ccccc1CNc1ccc(Br)cn1 | -7% | -3% | 3% | -3% | 11 | -3 | . | . | . | . | .
O=S(=O)(c1ccc(F)cc1)c1snnc1-c1ccccc1 | 2% | ? | -12% | 2% | -2 | 4 | . | . | . | . | .
COC(=O)c1ccc(N=Nc2c(C)[nH]n(-c3ccccc3)c2=O)cc1 | 1% | 13µM* | 5% | 4% | -10 | 1 | -24% | 18% | 8% | -2% | 8%
O=C(NC(=S)Nc1nc2ccccc2s1)c1ccco1 | -8% | 5µM* | -21% | 0% | 30* | 35* | 7.9µM* | ? | -3% | 12% | 8%
O=C(NCCc1csc(-c2ccc(F)cc2)n1)C(=O)Nc1ccc(Cl)cc1 | -3% | . | . | . | . | . | . | . | . | . | .
Cn1c(O)c(C(c2ccccn2)c2c(O)n(C)c(=S)[nH]c2=O)c(=O)[nH]c1=S | -21% | 18µM* | -9% | -1% | -9 | -1 | 15% | -1% | 3% | -1% | 17%
O=P(O)(O)CP(=O)(O)O | -6% | 6.3µM* | . | 5% | 34 | -3 | 119% | 9% | 24% | 2% | 15%
SMILES | TbPYK inhibitor | Giardia FBPA inh-1 | RE007 growth inh | LmPK inh | Shiga toxin inh | Cycloheximide cs | Giardia growth | Mammal cell tox | Giardia FBPA inh-2 | Rabbit FBPA inh | GAPDH counter
Cc1cc(N/N=C(/CCC(=O)O)C(=O)O)nc2ccccc12 | -5% | 16µM* | 5% | -6% | -1 | -2 | 6%[10.4 µM] | -4% | -3% | -21% | ?
CCOC(=O)c1nnsc1-c1ccc(-c2snnc2C(=O)OCC)cc1 | -2% | 8% | . | -6% | -5 | -8 | . | . | . | . | .
CN(CC[C@@H](Oc1ccc(-c2ccccc2)cc1)c1ccc(F)cc1)CC(=O)O | . | -11% | . | . | . | . | . | . | . | . | .
O=C(NC(=S)Nc1cccc(C(F)(F)F)c1)c1ccc2nonc2c1 | -9% | 10µM* | ? | 8% | 8 | -2 | 6%[10.4 µM] | -9% | 9% | 0% | 3%
Cc1ccc(C(=O)Nc2nc(-c3cccnc3)cs2)o1 | -8% | -4% | -28% | -7% | 26 | 22 | . | . | . | . | .
CCc1cccc(NC(=O)Cn2c(=O)c(C(F)(F)F)nc3ccccc32)c1 | -4% | . | . | . | . | . | . | . | . | . | .
CC(C)(C)c1ccc(OCCCn2ccnc2)cc1 | 16% | 28µM* | -4% | 1% | 15 | 8.4* | 12% | 1% | -3% | -8% | -2%
O=C(NCCc1ccccc1)c1ccc(S(=O)(=O)N2CCCCC2)cc1 | 4% | . | 7% | . | . | . | . | . | . | . | .
CCOc1ccc(-c2cn(-c3ccc(OC)cc3)c(SCC(=O)Nc3ccccc3Cl)n2)cc1 | 1% | . | . | . | . | . | . | . | . | . | .
CCc1nnc(NC(=O)CSc2nncc(=O)n2N)s1 | -4% | 25µM* | 5% | -8% | -9 | -3 | 31% | 11% | -4% | 7% | 7%
CC(=O)N1CCN(C(=S)NC(=O)c2ccc(S(=O)(=O)N3CCOCC3)cc2)CC1 | -10% | 14µM* | -1% | 7% | 6 | 1 | -7%[10.4 µM] | 3% | 9% | 11% | 5%
O=C(CCc1nc2ccccc2c(=O)[nH]1)NNC(=O)COc1ccccc1Cl | -7% | . | -2% | . | . | . | . | . | . | . | .
